TEAD-YAP block: TEAD-YAP interaction inhibition; AID 1259422; 640,000 tested, 1.4% active; inhibition, % at 9.12 µM; HEK-TIYL cells, TEAD-Gal4/YAP UAS-luciferase luminescence; in the data active = inhibition above about 32%
MITF inh: blocks human microphthalmia-associated transcription factor. AlphaScreen MITF homodimerization, bead proximity signal. inhibition, % at 2.6 µM. 650,000 tested, 0.91% active. AID 1259374; in the data active = inhibition above about 50%
GPR151 activ: activators of human GPR151; Q8TDV0; PathHunter beta-arrestin GPR151 cells, luminescence; activation, % at 11.2 µM; 650,000 tested, 1% active; in the data active = activation above about 4.9%
Target sequence (Q8TDV0 whole entry, looked up): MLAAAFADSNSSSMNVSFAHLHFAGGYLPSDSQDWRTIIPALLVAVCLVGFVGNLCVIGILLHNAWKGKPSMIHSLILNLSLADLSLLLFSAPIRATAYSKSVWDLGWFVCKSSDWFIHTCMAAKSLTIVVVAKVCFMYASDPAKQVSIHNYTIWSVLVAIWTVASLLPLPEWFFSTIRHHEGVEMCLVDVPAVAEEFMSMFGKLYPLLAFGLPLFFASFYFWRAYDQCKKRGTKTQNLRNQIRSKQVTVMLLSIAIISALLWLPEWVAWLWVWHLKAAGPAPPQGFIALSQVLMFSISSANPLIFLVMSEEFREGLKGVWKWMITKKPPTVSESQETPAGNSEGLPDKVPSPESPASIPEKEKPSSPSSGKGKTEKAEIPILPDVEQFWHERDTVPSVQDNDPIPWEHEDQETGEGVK
FBW7 activator: activators of human E3 ligase FBW7; AlphaScreen FBW7–phospho-cyclin E peptide binding, activator screen; normalized activity (activation), % at 26.1 µM; 650,000 tested, 0.13% active; in the data active = normalized activity above about 1.9%;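 also: purified mutant Fbw7 with reduced substrate affinity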
A number is an active result. Rows were chosen to be rich in hits. Some 3.5% of all compounds tested hit in one or more screens of this group.

Screening CCOC(=O)c1c(Cl)nc(Cl)c(Cl)c1Nc1cccc(F)c1 returned TEAD-YAP block 44, MITF inh inactive, GPR151 activ inactive and FBW7 activator inactive.
For CC(C)CC1c2[nH]c3ccccc3c2CCN1C(=O)CCn1cnnn1 (stereo not given) the results were TEAD-YAP block inactive, MITF inh inactive, GPR151 activ inactive and FBW7 activator inactive.
For COC(=O)CSc1nc(-c2ccco2)cc(C(F)(F)F)c1C#N the results were TEAD-YAP block inactive, MITF inh inactive, GPR151 activ inactive and FBW7 activator 2.0.
Cc1cc(=O)oc2cc(OCC(O)Cn3c(C)nc4ccccc43)ccc12 (stereo not given) was read as TEAD-YAP block 50.1, MITF inh inactive, GPR151 activ inactive and FBW7 activator inactive.
For CCOC(=O)Cc1nnc(NC(=O)CSc2nnc3c4ccccc4n(CCc4ccccc4)c3n2)s1 the results were TEAD-YAP block inactive, MITF inh inactive, GPR151 activ inactive and FBW7 activator inactive.
Screening CCN(CC)S(=O)(=O)c1ccc(C(=O)N2c3ccccc3N3C(c4c(C)cc(C)cc4C)=NON23)cc1 returned TEAD-YAP block inactive, MITF inh inactive, GPR151 activ inactive and FBW7 activator inactive.
For O=C1c2cccc([N+](=O)[O-])c2C(=O)N1CCOC(=O)C12CC3CC(CC(C3)C1)C2 the results were TEAD-YAP block inactive, MITF inh inactive, GPR151 activ inactive and FBW7 activator inactive.
`COc1ccccc1CNC(=O)c1ccc2cncc(-c3ccccc3)c2n1` gave TEAD-YAP block 65, MITF inh inactive, GPR151 activ inactive and FBW7 activator inactive.
`COC(=O)c1nc2n(n1)C(c1cc(OC)c(OC)c(OC)c1)C=C(c1cccs1)N2` (stereo not given) gave TEAD-YAP block 51.7, MITF inh inactive, GPR151 activ inactive and FBW7 activator inactive.
For CCC(Oc1ccccc1)C(=O)O/N=C(\N)c1ccncc1 (stereo not given) the results were TEAD-YAP block inactive, MITF inh inactive, GPR151 activ inactive and FBW7 activator inactive.
NNC(=O)c1ccc(CS(=O)(=O)c2ccccc2)o1 was read as TEAD-YAP block inactive, MITF inh inactive, GPR151 activ inactive and FBW7 activator inactive.
For Cc1ccc(C)c(-c2csc(NC(=O)c3ccc(S(=O)(=O)N4CCOCC4)cc3)n2)c1 the results were TEAD-YAP block 42.4, MITF inh inactive, GPR151 activ inactive and FBW7 activator inactive.
CCOc1ccccc1-c1cc(C(=O)N/N=C(/C)c2cccc(O)c2)[nH]n1 was read as TEAD-YAP block 52, MITF inh inactive, GPR151 activ inactive and FBW7 activator inactive.
Screening Cc1cccc(NC(=O)c2cccc(-n3cc(NC(=O)Nc4ccccc4Cl)cn3)c2)c1 returned TEAD-YAP block inactive, MITF inh inactive, GPR151 activ inactive and FBW7 activator inactive.
Cc1cccc(NC(=O)CSc2nc(C)cc(C(F)(F)F)c2C#N)n1 was read as TEAD-YAP block 88, MITF inh inactive, GPR151 activ inactive and FBW7 activator inactive.
CC(C)OC(=O)c1ccc2c(c1)C(=O)N(c1cccc(N)c1)C2=O was read as TEAD-YAP block inactive, MITF inh inactive, GPR151 activ inactive and FBW7 activator inactive.
Cc1cc(CN2CCC(Oc3ccc(C(=O)NCc4ccncc4)cc3)CC2)oc1C was read as TEAD-YAP block 32.6, MITF inh inactive, GPR151 activ inactive and FBW7 activator inactive.
CN(CCc1ccccn1)Cc1ccc(Br)cc1 was read as TEAD-YAP block inactive, MITF inh inactive, GPR151 activ inactive and FBW7 activator inactive.
`CC1(C)CC(=O)C2=C(C1)N(c1ccc(Cl)cc1)C(N)=C(C#N)C2c1ccc(C(C)(C)C)s1` (stereo not given) gave TEAD-YAP block inactive, MITF inh inactive, GPR151 activ inactive and FBW7 activator inactive.
CCOc1ccc(N(CC(=O)Nc2ccccc2C(=O)OC)S(=O)(=O)c2ccc(Cl)cc2)cc1 was read as TEAD-YAP block inactive, MITF inh inactive, GPR151 activ inactive and FBW7 activator inactive.
For COc1ccc(S(=O)(=O)N2CCN(c3ccc([N+](=O)[O-])c(NC(C)c4ccccc4)c3)CC2)cc1F (stereo not given) the results were TEAD-YAP block inactive, MITF inh inactive, GPR151 activ inactive and FBW7 activator inactive.
Screening O=C(CCC(=O)N/N=C\c1ccccn1)N/N=C\c1ccccn1 returned TEAD-YAP block inactive, MITF inh inactive, GPR151 activ inactive and FBW7 activator inactive.
For CC(C)CN(CC(C)C)S(=O)(=O)c1ccccc1[N+](=O)[O-] the results were TEAD-YAP block inactive, MITF inh inactive, GPR151 activ inactive and FBW7 activator inactive.
For O=C(c1ccc(SCc2ccccc2F)c([N+](=O)[O-])c1)N1CCc2ccccc21 the results were TEAD-YAP block inactive, MITF inh inactive, GPR151 activ inactive and FBW7 activator inactive.
Screening O=C1NC(=O)N(Cc2ccccc2)C(=O)/C1=C/c1ccc(Br)o1 returned TEAD-YAP block inactive, MITF inh 58, GPR151 activ inactive and FBW7 activator inactive.
`N#CS/C=C/C(=O)c1ccccc1` gave TEAD-YAP block 52, MITF inh inactive, GPR151 activ inactive and FBW7 activator inactive.
For CC(=O)Nc1nnc(-c2cccc([N+](=O)[O-])c2)s1 the results were TEAD-YAP block inactive, MITF inh inactive, GPR151 activ inactive and FBW7 activator inactive.
`CC(C)OC(=O)CSc1nc2c(c(-c3ccc(O)cc3)c1C#N)CCCC2` gave TEAD-YAP block 47.8, MITF inh inactive, GPR151 activ inactive and FBW7 activator inactive.
For COCCn1c(=NC(=O)c2ccccc2OC)sc2cc(S(C)(=O)=O)ccc21 the results were TEAD-YAP block inactive, MITF inh inactive, GPR151 activ inactive and FBW7 activator inactive.
COc1ccc(S(=O)(=O)N(CC(=O)NCc2ccccc2)c2ccc(C)cc2)cc1 was read as TEAD-YAP block inactive, MITF inh inactive, GPR151 activ inactive and FBW7 activator inactive.
For Nc1ccc2sc3ccccc3c(=O)c2c1 the results were TEAD-YAP block inactive, MITF inh inactive, GPR151 activ inactive and FBW7 activator 2.1.
Screening COc1cc(C(=O)NN=C2CCCC2)cc(OC)c1OC returned TEAD-YAP block 62, MITF inh inactive, GPR151 activ inactive and FBW7 activator inactive.
Screening O=C(Cn1ccc([N+](=O)[O-])n1)NCc1ccccc1 returned TEAD-YAP block inactive, MITF inh inactive, GPR151 activ inactive and FBW7 activator inactive.
Screening COc1ccc(CN2CCN(CCCc3ccccc3)C(CCO)C2)cc1OC (stereo not given) returned TEAD-YAP block inactive, MITF inh inactive, GPR151 activ inactive and FBW7 activator inactive.
Screening Cc1c(NCc2nnc(-c3ccccc3)o2)c(=O)n(-c2ccccc2)n1C returned TEAD-YAP block inactive, MITF inh inactive, GPR151 activ inactive and FBW7 activator inactive.
For CC(=O)Nc1ccc(NC(=O)CSc2ccccc2C)cc1 the results were TEAD-YAP block inactive, MITF inh inactive, GPR151 activ inactive and FBW7 activator inactive.
For CN1CCC(O)(c2ccc3c(c2)CN(Cc2cccc(F)c2F)CCO3)CC1 the results were TEAD-YAP block inactive, MITF inh inactive, GPR151 activ inactive and FBW7 activator inactive.
For COc1ccc(-n2nnnc2-c2cccc(OC)c2)cc1 the results were TEAD-YAP block 58, MITF inh inactive, GPR151 activ inactive and FBW7 activator inactive.
For Cc1ccc(-c2cnc3ccc(NCc4ccc5c(c4)OCO5)nn23)cc1 the results were TEAD-YAP block 48, MITF inh inactive, GPR151 activ inactive and FBW7 activator inactive.
For O=C(CC(NCc1ccccc1)C(=O)O)Nc1cccc(Cl)c1Cl (stereo not given) the results were TEAD-YAP block inactive, MITF inh inactive, GPR151 activ inactive and FBW7 activator inactive.
